From PubChem BioAssay
IL1B secr inh = qHTS for Inhibitors of Inflammasome Signaling: IL-1-beta AlphaLISA Primary Screen; actives 4.7% (n = 360,000); THP-1 LPS/ATP IL-1B secretion, AlphaLISA, 16 h; active compounds read low; activity change, % at 57.5 µM; in the data active = activity change below about -50%; inconclusive = mostly about -30% to -49%
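THP-1 cells pretreated 1 hr with compounds (up to 57.5 uM final), then stimulated with LPS (250 ng/mL final) plus ATP (1.25 mM final); secreted IL-1B measured by AlphaLISA after 16 hr, decreased signal indicating inhibition.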
TGFb inhibitor = qHTS for Inhibitors of TGF-b | HepG2 CAGA-GFP TGF-b/SMAD3 reporter, GFP fluorescence, 18 h; TGF-beta stimulated, 500 pg/mL final | Potency, µM (top dose mostly 46.1 µM), usual class: inhibitors | actives 1.2% (n = 410,000) | AID 588855, 2011; also: nearly all actives have a fitted effect of over 65% in size
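Using HEPG2 CAGA-GFP reporter cells at 1000 cells/well, we pinned test compounds, stimulated with recombinant TGF-beta (500 pg/mL final) and measured total well GFP after 18 h.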
DT40 TDP1 CPT = qHTS for Inhibitors of human tyrosyl-DNA phosphodiesterase 1 (TDP1): qHTS in cells in presence of CPT; chicken DT40 Tdp1-/-;hTDP1 cells + 20 nM CPT, ATP luminescence, 48 h; actives 12% (n = 420,000); Potency, µM (doses to about 46.2 µM), hits mostly inhibitors; AID 686979, 2013; also: nearly all actives have a fitted effect of over 55% in size
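Cell growth measured by CellTiter-Glo luminescence after a minimum 48 h, 37 C compound exposure with 20 nM CPT in Tdp1-knockout DT40 cells stably expressing hTDP1, seeded 400/well; qHTS titration format.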
HepG2 viability = qHTS for Inhibitors of TGF-b: Cytotox Counterscreen | actives 0.76% (n = 410,000) | AID 588856, 2011 | HepG2 CAGA-GFP viability, ATP luminescence, 18 h | Potency, µM (series often up to 46.1 µM), most hits filed as cytotoxic
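HepG2 CAGA-GFP cells (1000/well, DMEM with 1% FBS) received compound, then TGF-beta at 500 pg/mL final, and were incubated 18 hours at 37 degrees C. Viability was read by CellTiter-Glo luminescence. Media-only wells were set as complete cell-killing and DMSO as no toxicity.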
TDP1 block = qHTS Assay for Inhibitors of Tyrosyl-DNA Phosphodiesterase (TDP1). Tyrosyl-DNA phosphodiesterase 1 (Homo sapiens), Q9NUW8. recombinant TDP1, AlphaScreen DNA substrate cleavage. Potency, µM (series often up to 130 µM), usual class: inhibitors. actives 0.28% (n = 350,000); also: nearly all actives have a fitted effect of over 40% in size
Target sequence (Q9NUW8 whole entry, looked up): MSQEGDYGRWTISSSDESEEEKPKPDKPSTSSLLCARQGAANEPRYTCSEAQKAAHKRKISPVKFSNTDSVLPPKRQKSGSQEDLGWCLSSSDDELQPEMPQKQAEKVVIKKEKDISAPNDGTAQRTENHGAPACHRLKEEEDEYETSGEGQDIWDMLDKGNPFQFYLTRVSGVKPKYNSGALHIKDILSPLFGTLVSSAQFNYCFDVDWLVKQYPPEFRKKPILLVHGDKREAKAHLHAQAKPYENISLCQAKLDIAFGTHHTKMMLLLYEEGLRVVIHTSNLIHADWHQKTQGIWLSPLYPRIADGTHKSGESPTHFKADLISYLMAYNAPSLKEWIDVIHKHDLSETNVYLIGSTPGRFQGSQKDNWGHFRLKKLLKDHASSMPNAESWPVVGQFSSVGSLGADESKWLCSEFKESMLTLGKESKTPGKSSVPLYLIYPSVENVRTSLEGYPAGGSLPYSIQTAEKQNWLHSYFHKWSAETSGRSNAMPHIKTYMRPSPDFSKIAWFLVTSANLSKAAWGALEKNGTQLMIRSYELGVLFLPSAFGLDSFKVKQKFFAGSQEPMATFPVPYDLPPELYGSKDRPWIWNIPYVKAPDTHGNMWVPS
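Enzyme-compound mixtures sat 15 min at room temperature, followed by a 5 min reaction with 15 nM final substrate and 10 min with AlphaScreen beads. Recombinant human Tdp1 was used at 1 nM final.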
TDP1 cell noCPT = qHTS for Inhibitors of human tyrosyl-DNA phosphodiesterase 1 (TDP1): qHTS in cells in absence of CPT | actives 15% (n = 420,000) | Potency, µM (highest dose often 46.2 µM), actives largely listed as inhibitors | AID 686978, 2013 | DT40 Tdp1-/- hTDP1 cells, no CPT, ATP luminescence, 48 h; also: nearly all actives have a fitted effect of over 55% in size
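DT40 Tdp1-/-;hTDP1 cells, no CPT (DMSO vehicle only), 400 cells/well; compounds pin-transferred; ≥48 hr, 37 °C; CellTiter-Glo 30 min RT dark, luminescence read.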
Hits are given with their value; 0 = inactive; ? = inconclusive; - = not tested or not shown; [ ] = remark or other dose. Hits are enriched below; roughly 19% of the tested compounds scored in any of these assays. Unless noted, calls follow the shape of the dose curve; as a rule, active = well fitted curve in the direction sought with a large enough effect; inconclusive = small, poorly fitted or top-dose-only effect, or another doubt; inactive = no such curve, though single readings can be large; an effect the other way counts as inactive or inconclusive.

SMILES | IL1B secr inh | TGFb inhibitor | DT40 TDP1 CPT | HepG2 viability | TDP1 block | TDP1 cell noCPT
COc1ccccc1-c1nnc(SCC(=O)Nc2ccccc2F)o1 | - | ? | 21µM | 0 | 0 | 21µM
O=C1CC(N2CCN(c3ncccn3)CC2)C(=O)N1CCc1ccccc1 (configuration not stated) | 0 | 0 | 0 | 0 | 0 | 0
COc1cc(OC)c(N(C)S(=O)(=O)c2cccc(C(=O)OCC(=O)N(C)Cc3ccccc3)c2)cc1Cl | 0 | 0 | 16µM | 0 | - | 23µM
CCCOc1ccc(C2=NC(c3ccncc3)=Nc3ccc(C)cc3N2)cc1 | - | 0 | ? | 0 | 0 | ?
CN(C)c1ccc(C(CNC(=O)c2ccccc2Cl)N2CCc3ccccc32)cc1 (configuration not stated) | - | 0 | ? | 0 | 0 | ?
CCOc1ccccc1-c1nnc2n1N=C(c1c(OC)cccc1OC)CS2 | - | - | - | - | 0 | -
Cc1cccc(N(CC(=O)Nc2c(C)n(C)n(-c3ccccc3)c2=O)S(C)(=O)=O)c1C | 0 | 2.8µM | 0 | 0 | 0 | 0
O=C(CCCN1C(=O)c2ccccc2C1=O)N1CCc2ccccc2C1 | 0 | 0 | 0 | 0 | 0 | 0
CCOc1cc(NC(=S)NCC2CCCO2)c(OCC)cc1NC(=O)C1CC1 (configuration not stated) | 0 | 0 | 0 | 0 | 0 | 4.6µM
Cc1cc(C)n(Cc2ccc(F)cc2)c(=O)c1C#N | 0 | 0 | 0 | 0 | 0 | 0
CCCC(=O)NC(c1ccco1)c1c(O)ccc2ccccc12 (configuration not stated) | 0 | 0 | ? | 0 | 0 | ?
COc1cccc(NC(=O)C2CCN(C(=O)N3CC(C)Oc4ccccc43)CC2)c1 (configuration not stated) | - | ? | ? | 0 | 0 | ?
COc1ccc(NC(=O)C(c2ccccc2F)n2c(=O)c(-c3cc4ccccc4[nH]3)nc3ccccc32)cc1 (configuration not stated) | 0 | - | 16µM | - | - | 13µM
C=CCC[C@H](Cc1ccc(F)cc1)C(=O)OC[C@@H](NC(=O)[C@H](CC=C)CC(=O)NCCO)c1ccccc1 | 0 | 0 | 21µM | 0 | 0 | ?
CCN(CC)CCNc1ncnc2c1sc1nc(N3CCCC3)c3c(c12)CC(C)(C)OC3 | -75 | ? | ? | 0 | 0 | ?
Cc1cccc(N2CCN(C(=O)c3cnn(-c4cccc(Cl)c4C)c3C3CCNCC3)CC2)c1C | - | 18µM | 3.7µM | 0 | 0 | 5.2µM
Cc1ccc(NC(=O)CSc2nncc3ccccc23)cc1 | 0 | 0 | 0 | 0 | - | 0
Cc1ccc(-c2cc(C(=O)N(C)CC(=O)Nc3ccccc3Br)c3ccccc3n2)o1 | ? | 0 | 16µM | 0 | 0 | ?
O=C(c1ccc(Cl)c([N+](=O)[O-])c1)N1CCCc2ccccc21 | 0 | 0 | ? | 0 | - | ?
Cc1c(C(=O)Nc2ccc(S(=O)(=O)NCC3CCCO3)cc2)cccc1[N+](=O)[O-] (configuration not stated) | 0 | 0 | ? | 0 | 0 | ?
COC(=O)c1c(-c2ccc(C)cc2)csc1NC(=O)c1c(-c2ccccc2)noc1C | - | - | - | - | 0 | -
Cc1c(C(=O)N/N=C/c2c(O)ccc3ccccc23)nnn1-c1nonc1N | 0 | 0 | 5.8µM | 0 | 0 | 3.66µM
CCOC(=O)c1sc(NC(=O)c2cc(-c3ccccc3C)nc3ccccc23)c(C#N)c1C | -83 | ? | 9.2µM | 0 | 0 | 7.3µM
COc1ccc(CNC[C@@H](CCCCN(C)Cc2ccc(OC)cc2)N2C[C@H](c3ccccc3)N(CCc3ccc(Cl)c(Cl)c3)C(=O)C2=O)cc1 | ? | ? | ? | 0 | 0 | 4.1µM
O=C(CSc1cccc[n+]1[O-])c1cccs1 | 0 | 0 | ? | 0 | 0 | 4.1µM
SMILES | IL1B secr inh | TGFb inhibitor | DT40 TDP1 CPT | HepG2 viability | TDP1 block | TDP1 cell noCPT
COc1ccc(CN2C=C3C(=O)C(C)(OC(=O)C4CCCC4)C(=O)C=C3C=C2c2ccsc2)cc1 (configuration not stated) | 0 | 0 | ? | 0 | 0[21 µM] | 12µM
COc1cccc(CNC(=O)c2ccc(-c3nc(CSc4ccccc4)c(C)o3)cc2)c1 | - | 0 | 0 | 0 | 0 | ?
C=C(C)Cn1c(CCCNC(=O)C(C)(C)C)nc2ccccc21 | 0 | 0 | 16.4µM | 0 | 0 | 23.1µM
CCOC(=O)c1c(C)[nH]c(CCC(=O)NCc2ccc(OC)cc2OC)c1C | - | 0 | ? | 0 | 0 | 16.4µM
Cc1ccc(C(=O)N2CCC3CC2c2cc(-c4ccc5c(c4)OCO5)ccc23)cc1 (configuration not stated) | 0 | ? | 16µM | 0 | - | 13µM
Cc1cc(C)c2nc(C(F)(F)F)nc(N3CCN(C(=O)c4ccco4)CC3)c2c1 | ? | 0 | 26µM | 0 | 0 | ?
COc1ccc(/C=N/NC(=O)c2nc(-c3ccccc3)cc(-c3ccccc3)n2)cc1O | -82 | ? | 13µM | 0 | 0 | 16µM
O=C(NCCOc1ccccc1)c1ccccc1Cl | 0 | 0 | 0 | 0 | - | 0
CCN(C1CCCCC1)S(=O)(=O)c1cc(C)ccc1OC | 0 | 0 | ? | 0 | 0 | 18µM
Nc1cc([N+](=O)[O-])cc(N)c1N | - | 0 | ? | 0 | - | ?
Fc1ccccc1NC(=S)N/N=C/c1ccccc1Br | 0 | 0 | ? | 0 | 0 | ?
Cc1ccc(N(CC(=O)NCc2ccccc2)C(=O)c2csnn2)cc1 | 0 | 0 | 0 | 0 | 0 | ?
CCN(CC)CCSc1nc2c([nH]1)c(=S)n(C)c(=O)n2C | 0 | 0 | 4.1µM | 0 | - | 5.2µM
O=C(Nc1ccc(Cl)c(Cl)c1)C1C2C=CC3(O2)C1C(=O)N(CCN1CCCCC1)C3C(=O)NC1CCCCC1 (configuration not stated) | -81.0 | 0 | ? | 0 | 0 | ?
